Compound activity (PubChem)
TRHR agonist – activates the human TRH receptor. P34981. TRHR cells, calcium flux fluo-8, FDSS agonist mode. activation, % at 2 µM. 0.18% of 360,000 active. AID 493084; also: 0% is about no effect
Target sequence (P34981 whole entry, looked up): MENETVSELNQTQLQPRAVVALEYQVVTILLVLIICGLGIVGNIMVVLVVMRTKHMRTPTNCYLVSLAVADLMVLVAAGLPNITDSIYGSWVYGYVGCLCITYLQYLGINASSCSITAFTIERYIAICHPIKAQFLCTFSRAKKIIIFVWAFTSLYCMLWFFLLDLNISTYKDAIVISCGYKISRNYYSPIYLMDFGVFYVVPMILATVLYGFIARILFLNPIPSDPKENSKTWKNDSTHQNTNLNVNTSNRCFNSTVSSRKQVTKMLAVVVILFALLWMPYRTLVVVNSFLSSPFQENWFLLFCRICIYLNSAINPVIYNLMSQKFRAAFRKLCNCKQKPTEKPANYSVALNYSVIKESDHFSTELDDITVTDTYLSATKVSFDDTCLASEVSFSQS
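In this calcium-flux screen, cells bearing human TRHR are dye-loaded with fluo-8, baselined for 10 cycles, then exposed to library compounds; positive kinetic calcium responses during the agonist phase mark hits, with TRH as control.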
D1 antagonist – antagonists of human D1 dopamine receptor; P21728; HEK293 TREx D1 cells, calcium flux, dopamine EC80; hits give low values; activity change, negative = inhibition, % at 10 µM; 3.2% of 360,000 active; AID 504652; in the data active = activity change below about -30%; also: % is scaled to controls: 0 for no effect and ±100 for the full control effect
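HEK293 T-REx cells expressing inducible, force-coupled D1 receptor; no-wash Ca dye, 30–90 min RT. Cmpd → 180 s read at 1 Hz → EC80 DA → 180 s read.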
TRHR PAM – allosterically enhances the human TRH receptor; TRHR cells, fluo-8 calcium fluorescence, EC20 TRH enhancement; enhancement, % at 2 µM; 0.66% of 360,000 active; P34981; in the data active = enhancement above about 30%; also: 0% is about no effect
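Enhancer read-out: after compound pinning and an initial kinetic agonist-mode read, an EC20 of TRH (10 nM final) was injected and fluo-8 calcium signal (Ex 480/Em 530) followed at 1 s/cycle for 100 cycles in TRHR-expressing cells.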
D1 agonist – agonists of human D1 dopamine receptor. P21728. HEK293 T-REx D1 cells, calcium flux, agonist mode. activation, % at 2 µM. 1% of 360,000 active; also: 0% is about no effect
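Tetracycline-induced HEK293 TREx D1 cells, force-coupled to calcium signalling, were dye-loaded with a no-wash calcium kit. Compound was pin-added after a 10 s baseline. Fluorescence was read kinetically at 1 cycle/s for 180 s, with calcium rises flagged as agonism.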
D1 PAM – enhances dopamine response at the human D1 receptor. P21728. HEK293 TREx D1 cells, calcium flux, dopamine EC20 potentiation. potentiation, % at 10 µM. 0.036% of 360,000 active. AID 504651; in the data active = potentiation above about 30%; also: 0% is about no effect
Active calls of the source: *; . = not tested or not shown. In the library only some 4.6% were active in any assay of this set; here they are far more common. Rule as the data show it, unless noted: active = activation above about 30%; inactive = the rest.

SMILES	TRHR agonist	D1 antagonist	TRHR PAM	D1 agonist	D1 PAM
OC(COc1ccc(F)cc1Cl)CN1CCC(Cc2ccccc2)CC1 (centres undefined)	0	-72*	-5	61*	-7
O=C(Cc1ccc(F)cc1)N1CCN(c2ccc([N+](=O)[O-])cc2)CC1	0	-55*	-7	13	-2
COc1ccc(NC(=O)N(C2CCCCC2)C(C)c2cccnc2)c(OC)c1 (centres undefined)	0	-7	-8	3	-3
CCOC(=O)C1=C(CN2CCN(c3ccccc3F)CC2)NC(=O)NC1c1ccc(Cl)cc1 (centres undefined)	1	2	4	2	4
CCCCn1c(CNC(=O)CCC)nc2ccccc21	0	-34*	3	-1	1
O=C1CC(c2ccccc2)C(C(=O)Nc2ccccc2F)N1 (centres undefined)	0	-32*	3	-4	-1
COc1ccc(/C=C2\Oc3cc(OC(=O)N4CCOCC4)ccc3C2=O)cc1	0	-1	0	3	-3
Cc1nnc(NC(=O)CSCc2cc(=O)c3ccc(C)c(C)c3[nH]2)s1	0	-1	-2	0	0
CCCCOC(=O)c1ccc(NC(=O)COC(=O)C2CSC3(C)CCC(=O)N23)cc1 (centres undefined)	2	-46*	-4	22	-7
Cc1ccccc1NC(=O)c1cccc(S(=O)(=O)Nc2cccc(C(=O)O)c2)c1	0	-31*	-4	-3	2
COc1cccc(CNC(=O)CCn2cccn2)c1	0	-6	12	1	3
CC(C)(C)c1ccc(C(=O)NCCc2csc3nc(-c4ccccc4F)nn23)cc1	0	-4	0	1	-1
CCCn1c2ccccc2c2cnn(CC(=O)N(CCCOC)Cc3ccco3)c(=O)c21	-1	5	6	-1	6
O=C(Nc1cc(Cl)cc(Cl)c1)c1ccc(F)c(S(=O)(=O)N2CCCCCC2)c1	1	8	2	3	1
CCOC(=O)c1ccccc1NC(=O)N1CC(C)Oc2ccc(C)cc21 (centres undefined)	1	0	1	0	2
CCOC(=O)C1CCN(c2ncnc3c2c(-c2ccccc2)cn3-c2ccc(C)c(Cl)c2)CC1	0	-5	-7	-4	1
Cc1csc(NC(=O)c2ccc(Cn3nc(C)c(Br)c3C)o2)n1	-1	-14	-9	2	-5
Cc1ccccc1C(=O)Nc1cc2c(cc1N1CCCCC1)n(C)c(=O)n2C	0	5	1	-1	6
COc1ccc(CNC(=O)c2cnc3sc(N4CCCC4)nn3c2=O)c(OC)c1	0	-1	0	1	1
CCOC(=O)N1CCC(NC(=O)c2ccc(N3CCC4(CC3)OCCO4)c([N+](=O)[O-])c2)CC1	0	8	3	3	-7
COc1ccc(C(NC(=O)CN2C(=O)NC3(CCc4ccccc43)C2=O)c2ccc(OC)cc2)cc1 (centres undefined)	1	-7	2	2	-7
CC(=O)c1cccc(Nc2c3c(nc4ccccc24)CCC3)c1	-1	-3	6	1	-4
CN1CCN(Cc2c(O)ccc3cc(-c4ccc(Cl)cc4)c(=O)oc23)CC1	2	-15	-2	32*	0
Cc1cc(OCCCn2c(CCNC(=O)C3CCCCC3)nc3ccccc32)ccc1Cl	-2	-30	6	44*	-4
O=C(COC(=O)CCCOc1ccc(Cl)cc1Cl)NCc1ccccc1	-1	-37*	28	7	-4
SMILES	TRHR agonist	D1 antagonist	TRHR PAM	D1 agonist	D1 PAM
CCCCC(CC)CNC(=O)c1cccs1 (centres undefined)	0	-62*	2	-1	-2
CC1CCN(c2nc3ccc(C(=O)N4CCN(Cc5ccc6c(c5)OCO6)CC4)cc3s2)CC1	-1	-31*	5	3	.
CN(C(=O)CSc1nc2ccc(NC(=O)c3ccc(F)cc3)cc2s1)c1ccccc1	-1	7	0	1	-2
Cc1ccc(-c2cc(C(=O)N3CCCCC3)c3ccccc3n2)cc1C	0	43	7	35*	3
CCOC(=O)c1c(NC(=O)CSc2nnnn2-c2ccccc2)sc2c1CC(C)(C)NC2(C)C	1	-11	9	6	2
Cc1ccc(C(=O)NCCOc2cccc(C)c2)cc1	-1	-4	-3	1	5
CCCCN(C)CCCNC(=O)Cn1ncc2c3ccccc3n(Cc3ccccc3)c2c1=O	-2	0	1	7	-2
CC1(c2ccc(OC(F)F)cc2)NC(=O)N(CC(=O)Nc2cccnc2Cl)C1=O (centres undefined)	6	-62*	7	73*	5
CC(NC(=O)C1CCCN(C(=O)c2ccc(Cl)cc2)C1)c1cccc(C(F)(F)F)c1 (centres undefined)	1	-37*	-8	12	.
CC(C)OC(=O)CN1C(=O)S/C(=C/c2ccc(N3CCCCC3)o2)C1=O	27	2	3	61*	-7
COc1ccc(CN2CCc3ccc(NC(=O)CCc4ccccc4OC)cc3C2)c(O)c1	1	-83*	-2	2	-20
Cc1nnc(NC(=O)c2ccco2)s1	1	-52*	1	0	-3
CC(C(=O)Nc1ccc([N+](=O)[O-])cc1)N1CCN(C/C=C/c2ccccc2)CC1 (centres undefined)	2	-45*	1	26	-14
COc1cccc(NC(=S)NNC(=O)Cn2nc([N+](=O)[O-])cc2C)c1	0	1	41*	1	1
O=C(Cn1c(=O)oc2cc(S(=O)(=O)N3CCCC3)ccc21)Nc1cccc(C(F)(F)F)c1	-1	-39*	-3	11	-3
CC[C@@H](C(=O)[C@@H](C)[C@@H](O)[C@H](C)CCc1ccc(C)c(O)c1C(=O)O)[C@H]1O[C@](CC)([C@H]2CC[C@](O)(CC)[C@H](C)O2)C[C@@H]1C	100*	-64*	40*	207*	4
CCN(CCNc1ccc(Cl)cc1[N+](=O)[O-])C(=O)c1cc([N+](=O)[O-])c(N(C)C)cc1OC	-1	-80*	-9	3	-7
COc1ccccc1NC(=O)c1ccc(CN2C(=O)C(C)=C(c3ccc(C)c(C)c3)S2(=O)=O)cc1	0	-3	-2	3	-7
CCCc1ccc(C(C)NC(=S)NC2CCCCC2)cc1 (centres undefined)	3	-6	-5	36*	0
CCOC(=O)c1ccc(NC(=S)NCCc2ccccc2)cc1	1	-38*	0	28	-7
CCCCOc1ccc(C(=O)CCN2CCCCC2)cc1	4	-35*	-12	4	-4
